Assay results from PubChem BioAssay AID1745848 (National Center for Advancing Translational Sciences (NCATS), 2022).
About 940 (45%) of roughly 2,100 compounds were called active. Inconclusive results (about 48%) are left out. The call rests on the fitted dose curve; in most records, active means well fitted inhibition curve with a large enough effect; inconclusive means small, poorly fitted or top-dose-only effect; inactive means no such curve, though single readings can be large or run the other way. So high a share suggests a set chosen from earlier hits. This is one part of the list.

Experiment: Confirmatory qHTS for Inhibitors of ATXN expression; further: nearly all actives have a fitted effect of over 65% in size
Conditions: ATXN2-luciferase reporter cells, luminescence, 24 h; series mostly up to 11.5 µM
Description: PI: Daniel Scoles Ph.D. University of Utah School of Medicine, Salt Lake City, Utah MLPCN Grant: NS073009 Spinocerebellar ataxia type 2 (SCA2) is a multisystem neurodegenerative disease caused by a dominantly acting mutation leading to expansion of a polyQ domain in the ataxin-2 protein (ATXN2). SCA2 patients develop progressive ataxia and later lose function in other neuronal systems. Prominent parkinsonian signs develop in some patients. Like many neurodegenerative disorders, no symptomatic or disease-modifying treatments are known. The primary objective of the proposed research is to identify compounds inhibiting ATXN2 expression and to test them for efficacy in SCA2 mouse models. We have developed a cell-based assay paired with an in vivo mouse model using identical luciferase expression constructs. This approach takes advantage of an ATXN2-luciferase transgene, with the luciferase gene flanked by the upstream and downstream portions of the ATXN2 gene. Here we describe a 5-7 dose quantitative high thoroughput screen (qHTS) for compounds lowering ATXN2 expression. We screened the NIH Molecular Libraries Small Molecule Repository (MLSMR) and NCGC's mechanistically annotated (MIPE) and drug repurposing (NPC) collections of compounds for lowering expression of an ATXN2-luciferase reporter in HEK-293 cells. The assay is a multiplexed cell viability assay to ensure target reduction in the absence of cytotoxicity. Secondary qHTS assays included a CMV-luciferase reporter expressed in HEK-293 cells as well as a biochemical assay using recombinant luciferase to detect inhibitors of the reporter enzyme. Compounds that inhibit ATXN2 expression but is not cytotoxic were selected for confirmatory and secondary screens.
PROTOCOL TABLE (as described by Inglese J, Shamu CE and Guy RK. 2007) SEQUENCE No. (e.g., 1, 2, 3, etc.); PARAMETER (e.g., Cells, Incubation, Reagent, etc.); VALUE; DESCRIPTION. 1; Cells; 4 uL; white, solid bottom, 1536-well Greiner assay plate. 2; Incubation; 2 hr; 37 degree C in 5% humidified CO2. 3; Compounds; 23 nL; Kalypsis pintool (Wako USA) equipped with a 1536-well pin head. 4; Incubation; 24 hr; 37 degree C in 5% humidified CO2. 5; Reagent; 1 uL; Gly-Phe-7-Amino-4-trifluoromethylcoumarin. 6; Incubation; 30 min; 37 degree C in 5% humidified CO2. 7; Detection; Fluorescence; ViewLux plate reader (PerkinElmer). 8; Reagent; 3 uL; SteadyGlo luciferase solution (Promega). 9; Incubation; 5 min; room temperature. 10; Detection; Luminescence; ViewLux plate reader (PerkinElmer). NOTES (numbers refer to Sequence numbers above) 1. […] expressing ATXN2-luciferase reporter were suspended in phenol-red free DMEM and dispensed in assay plates using a Multidrop Combi dispenser (Thermo Fisher Scientific). Wells containing medium only were plated on each plate, and values were used to normalize (100% inhibition) in the luciferase and CellTiter-Fluor assays. 2. Assay plates were incubated. Evaporation was prevented by covering assay plates with metal lids containing holes to allow gas diffusion. 3. Compounds were added in a dose response manner with the final concentrations of 57, 11.4, 2.28, 0.46, 0.091, 0.018, 0.0037 uM. Vehicle-only plates, with DMSO being pin-transferred to columns 5-48, were inserted uniformly at the beginning and the end of each library to monitor and record any shifts in assay performance. 5. 125 uM Gly-Phe-7-Amino-4-trifluoromethylcoumarin (MP Biomedicals) working concentration was used at a final concentration of 25 uM. 7. To assess cell viability; the assay plates were read using the ViewLux high-throughput CCD imager (PerkinElmer), wherein single end-point fluorescence measurement was acquired (excitation 405/10; emission 540/25 nm). 8. Detection reagent SteadyGlo Luciferase (Promega) was added to the assay plate. 10. Luminescence is then measured on the ViewLux imager equipped with a clear emission filter using a 2 sec exposure. […]
Potency means the concentration at half of the fitted maximal effect.

Compound | Potency
COCc1ccc(CN2CCC(C(=O)Nc3cccc(-c4cccc(Cl)c4)c3)CC2)o1 | 25.1 µM (active)
Cc1cc(Nc2cccc([N+](=O)[O-])c2)n2c(nc3ccccc32)c1C#N | 1.12 µM (active)
CCCCCn1c(CN2CCN(c3cccc(Cl)c3)CC2)nc2c1c(=O)[nH]c(=O)n2C | 25.1 µM (active)
Cc1cccc(NC2=Nc3ccccc3N3C2=Nc2c(c(C)nn2-c2ccccc2)C3c2ccc(O)c(O)c2)c1 (configuration not stated) | 3.55 µM (active)
CCCC(=O)NC(c1ccc(Cl)cc1)c1ccc2cccnc2c1O (configuration not stated) | 1.58 µM (active)
O=C(Nc1nc(NC(=O)c2ccco2)n(-c2ccccc2)n1)c1ccccc1 | 3.16 µM (active)
CC(=O)Oc1ccc(N(C(C)=O)S(=O)(=O)c2ccc(C)cc2C)c2ccccc12 | 31.6 µM (active)
COc1ccc(/C=C/C(O)=C2/C(=O)N(C)C3(C)CC2c2ccccc2O3)cc1 (configuration not stated) | 20 µM (active)
CCN1CCN(c2ccc(S(=O)(=O)N3CCCCC3)cc2NC(=O)/C=C/c2ccc([N+](=O)[O-])cc2)CC1 | 2 µM (active)
CC(C)(C)c1nnc(N/N=C/c2ccccc2O)n(N)c1=O | 0.891 µM (active)
COc1ccc(C(=O)Cn2c(C(=O)/C=C/c3ccccc3)nc3ccccc32)cc1 | 2.82 µM (active)
COc1cccc(N2CCN(c3nc(-c4ccccc4C)cc(=O)[nH]3)CC2)c1 | 0.398 µM (active)
C=CCc1cccc(/C=N/NC(=O)CCC(=O)Nc2ccc(F)cc2)c1O | 3.55 µM (active)
COc1cc(OC)c(OC)cc1/C=C1\CCC/C(=C\c2cc(OC)c(OC)cc2OC)C1=O | 3.98 µM (active)
COc1cc(NC(=O)c2cccc3c(-c4cccnc4)coc23)cc(OC)c1OC | 3.55 µM (active)
CC(=NNc1nc2ccccc2o1)c1ncccn1 | 0.199 µM (active)
O=C(NNC(=O)c1cnccn1)c1ccc(Cl)c(Cl)c1 | 15.8 µM (active)
CC[C@]12c3[nH]c4ccc(Cl)cc4c3CCN1C(=O)[C@@H](CC(=O)NCC13CC4CC(CC(C4)C1)C3)C[C@@H]2C(=O)N1CCN(C(=O)C2CC2)CC1 | 28.2 µM (active)
Fc1ccc2[nH]c3c(N4CCSCC4)ncnc3c2c1 | 12.6 µM (active)

Compound | Potency
Cc1nc(N/N=C/c2ccc(O)cc2O)cc(N2CCOCC2)n1 | 11.2 µM (active)
CC(C)C1Cc2c(sc3[nH]c(=S)n(Cc4ccccc4)c(=O)c23)CO1 (configuration not stated) | 12.6 µM (active)
C=CCc1cccc(/C=N/NC(=O)CNc2ccccc2OC)c1O | 5.01 µM (active)
Cc1ccc(N2CC(C(=O)Nc3nccs3)CC2=O)cc1Cl (configuration not stated) | 2.24 µM (active)
COc1ccccc1CNc1nc(NCc2cccc(OC)c2OC)c2sccc2n1 | 25.1 µM (active)
O=C(Nc1ccc(N2CCN(C(=O)c3ccccc3)CC2)c(Cl)c1)c1ccc(Br)o1 | 2.51 µM (active)
Cc1cc(Cl)ccc1-c1cc2nc(NCCCN(C)C)n(C)c(=O)c2s1 | inactive
COc1ccccc1N(CC(=O)N/N=C(\C)c1ccccc1O)S(=O)(=O)c1ccc(C)cc1 | 15.8 µM (active)
NC(=S)N1OC[C@@H]2COc3ccc4ccccc4c3[C@@H]21 | 14.1 µM (active)
O=C(CNC(=O)c1ccccc1F)N/N=C/c1cc(Br)ccc1OC(=O)/C=C/c1ccco1 | 11.2 µM (active)
Cc1ccc(C(C)C)c(OCc2ccc(C(=O)N/N=C/c3ccc(O)cc3O)cc2)c1 | 1.58 µM (active)
Cn1c(=O)c2cc(NC(=O)Nc3cccnc3)ccc2n1Cc1ccc(Cl)cc1 | inactive
O=c1cc(-c2c(F)c(F)c(F)c(F)c2F)oc2ccccc12 | 3.55 µM (active)
O=C(NCC1CCCO1)c1cccc(Oc2ccc([N+](=O)[O-])cc2Cl)c1 (configuration not stated) | inactive
COc1ccc(CC(N)c2csc(Nc3ccc(C(=O)c4ccccc4)cc3)n2)cc1 (configuration not stated) | inactive
Nc1c2ccccc2nc2ccccc12 | 3.55 µM (active)
O=C(CCN1C(=O)C2CC=CCC2C1=O)Nc1nc(-c2ccc(F)c(F)c2)cs1 (configuration not stated) | inactive
O=C(CN1c2cccc3cccc(c23)S1(=O)=O)NCc1ccc(Cl)cc1 | inactive
CCSc1ccc(-c2cc(NC=O)c3ncc(-c4cccc(C(=O)NCCN(C)C)c4)n3c2)cc1 | 3.16 µM (active)

Compound | Potency
Oc1ccc(N2CCN(c3ccnc4cc(Cl)ccc34)CC2)cc1 | 15.8 µM (active)
O=C(CCCN1C(=O)S/C(=C\c2ccccc2)C1=O)NNC(=O)c1ccccc1O | 2.24 µM (active)
COc1ccc(/C=N/NC(=O)c2cccc([N+](=O)[O-])c2)c2ccccc12 | 3.16 µM (active)
COc1cccc(/C=N/NC(=O)CSc2ccccc2C)c1O | 12.6 µM (active)
CS/C(=C\[N+](=O)[O-])Nc1ccc(OC(F)(F)F)cc1 | 11.2 µM (active)
c1cc2c(cc1-c1cnc3n1CCC3)OCCO2 | 12.6 µM (active)
O=C(CSc1n[nH]c(-c2ccccn2)n1)Nc1cccc(Cl)c1 | 3.55 µM (active)
C/C(=N\NC(=O)C1COc2ccccc2O1)c1ccccn1 (configuration not stated) | 0.631 µM (active)
CCN(CC)S(=O)(=O)c1ccc(N/N=C/c2cc(OC)ccc2O)nc1 | 0.794 µM (active)
COc1cc2[nH]c(=O)n(CCCCCC(=O)N3CC=C(c4ccccc4)CC3)c(=O)c2cc1OC | 3.16 µM (active)
CCc1c2c(nc3ccc(OC(=O)N4CCC(N5CCCCC5)CC4)cc13)-c1cc3c(c(=O)n1C2)COC(=O)[C@]3(O)CC | 0.316 µM (active)
Brc1cnc2nc(SCc3nc4ccccc4[nH]3)[nH]c2c1 | 2.82 µM (active)
Cn1nnnc1Sc1ncnc2scc(-c3ccccc3Cl)c12 | 3.16 µM (active)
COC(=O)C1=C(C)N(Cc2ccccc2)C(=NCCc2ccccn2)N[C@H]1c1cccc(C(F)(F)F)c1 | 3.16 µM (active)
CCOc1ccc(CN(C)c2nc(-c3cccnc3)nc3ccccc23)cc1OC | 25.1 µM (active)
Cc1cc(C)c2nc(NNC(=O)c3ccc(S(=O)(=O)N4CCc5ccccc5C4)cc3)sc2c1 | 3.16 µM (active)
O=C(O)COc1ccc2oc3ccccc3c2c1 | inactive
Cc1cc(OCC(=O)NC(C)c2ccccc2)ccc1[N+](=O)[O-] (configuration not stated) | inactive
O=C(NC(Nc1ncc(S(=O)(=O)c2ccc([N+](=O)[O-])cc2)s1)(C(F)(F)F)C(F)(F)F)c1ccc(Cl)cc1 | 3.55 µM (active)
